Laboratory results taken from PubChem BioAssay AID1159580 (chemical genetic matrix, 2015).
Several values for one entry are separate records, joined by “and”; a condition that tells them apart may be missing. Identical values can stand only once. The campaign covered roughly 5,500 compounds. About 2,000 (36%) were called active. About 18% were inconclusive and are not listed. No stated cut-off is given here; in the data, active means normalized growth mostly below about 0.91 (no sharp cut-off); inconclusive means no clear call, values can overlap the other calls; inactive means mostly above about 0.92. The list shows a part of the results.

Assay: chemical genetic growth profiling, strain panel (AID 1159580);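 further: tested at 20 µM; growth read once vehicle control cultures reached saturation at 30 °C; 1 = growth at the plate median or of vehicle wells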
Conditions: S. cerevisiae deletion strains, growth OD

Measured: normalized growth

Nc1ccncc1
inactive: locus YAL013W, strain DEP1, stronger effect = lower value 1.02 and 1.01 | locus YAL021C, strain ccr4, stronger effect = lower value 0.996 | locus YAL026C, strain drs2, stronger effect = lower value 1 | locus YAL030W, strain snc1, stronger effect = lower value 0.997 | locus YAL040C, strain CLN3, stronger effect = lower value 0.997 | locus YBL061C, strain skt5, stronger effect = lower value 0.99 | locus YBR009C, strain hhf1, stronger effect = lower value 1 | locus YBR021W, strain FUR4, stronger effect = lower value 1.02 | locus YBR023C, strain chs3, stronger effect = lower value 0.993 | locus YBR171W, strain sec66, stronger effect = lower value 0.979 | locus YBR229C, strain ROT2, stronger effect = lower value 0.985 | locus YBR231C, strain swc5, stronger effect = lower value 0.994 | locus YBR279W, strain paf1, stronger effect = lower value 0.998 | locus YCL011C, strain gbp2, stronger effect = lower value 0.995 | locus YCL016C, strain dcc1, stronger effect = lower value 1 | locus YCL029C, strain bik1, stronger effect = lower value 0.973 | locus YCL061C, strain MRC1 (second series), stronger effect = lower value 1 | locus YCL061C, strain MRC1, stronger effect = lower value 0.99 | locus YCL069W, strain vba3, stronger effect = lower value 0.998 | locus YCR088W, strain abp1, stronger effect = lower value 0.981 | locus YDL005C, strain med2, stronger effect = lower value 0.991 | locus YDL035C, strain GPR1, stronger effect = lower value 1.03 | locus YDL040C, strain nat1, stronger effect = lower value 0.989 | locus YDL074C, strain BRE1, stronger effect = lower value 1.05 | locus YDL101C, strain DUN1, stronger effect = lower value 1.01 | locus YDL134C, strain PPH21, stronger effect = lower value 1.02 | locus YDL185W, strain tfp1, stronger effect = lower value 0.981 | locus YDL192W, strain arf1, stronger effect = lower value 0.98 | locus YDR001C, strain nth1, stronger effect = lower value 0.991 | locus YDR069C, strain doa4, stronger effect = lower value 1 | locus YDR101C, strain arx1, stronger effect = lower value 0.972 | locus YDR137W, strain rgp1, stronger effect = lower value 1 | locus YDR150W, strain NUM1, stronger effect = lower value 1.02 | locus YDR159W, strain sac3, stronger effect = lower value 1 | locus YDR162C, strain NBP2, stronger effect = lower value 1.01 | locus YDR195W, strain ref2 1.01 | locus YDR297W, strain sur2, stronger effect = lower value 1 | locus YDR318W, strain mcm21, stronger effect = lower value 0.955 | locus YDR334W, strain swr1, stronger effect = lower value 0.997 | locus YDR335W, strain msn5, stronger effect = lower value 0.997 | locus YDR363W, strain ESC2, stronger effect = lower value 1.01 | locus YDR388W, stronger effect = lower value 0.965 | locus YDR392W, strain spt3, stronger effect = lower value 0.994 | locus YDR502C, strain sam2, stronger effect = lower value 0.968 | locus YEL003W, strain gim4, stronger effect = lower value 1 | locus YEL037C, strain rad23, stronger effect = lower value 0.989 | locus YEL061C, strain CIN8 (second series), stronger effect = lower value 0.994 | locus YEL061C, strain CIN8, stronger effect = lower value 1.01 | locus YER002W, strain NOP16, stronger effect = lower value 1.01 | locus YER015W, strain faa2, stronger effect = lower value 0.995 | locus YER016W, strain bim1, stronger effect = lower value 0.995 | locus YER110C, stronger effect = lower value 0.973 | locus YER111C, strain swi4, stronger effect = lower value 0.987 | locus YER155C, strain BEM2 (second series), stronger effect = lower value 0.947 | locus YER155C, strain BEM2, stronger effect = lower value 1.01 | locus YER167W, strain BCK2, stronger effect = lower value 1.02 | locus YFR010W, strain ubp6, stronger effect = lower value 0.996 | locus YGL078C, strain dbp3, stronger effect = lower value 0.982 | locus YGL086W, strain mad1, stronger effect = lower value 0.975 | locus YGL167C, strain pmr1, stronger effect = lower value 0.992 | locus YGL173C, strain kem1, stronger effect = lower value 0.99 | locus YGL227W, strain vid30, stronger effect = lower value 0.98 | locus YGL240W, strain doc1, stronger effect = lower value 1 | locus YGL248W, strain PDE1, stronger effect = lower value 1.02 | locus YGL253W, strain hxk2, stronger effect = lower value 1 | locus YGR078C, strain PAC10, stronger effect = lower value 1.02 and 1.01 | locus YGR135W, strain pre9, stronger effect = lower value 0.971 | locus YGR229C, strain SMI1, stronger effect = lower value 1.01 and 1 | locus YGR252W, strain gcn5, stronger effect = lower value 0.92 | locus YHR013C, strain ard1, stronger effect = lower value 0.999 | locus YHR027C, strain rpn1, stronger effect = lower value 0.998 | locus YHR030C, strain SLT2, stronger effect = lower value 1.01 and 0.98 | locus YHR079C, strain IRE1 (second series), stronger effect = lower value 0.965 | locus YHR079C, strain IRE1, stronger effect = lower value 0.961 | locus YHR094C, strain hxt1, stronger effect = lower value 0.974 | locus YHR129C, strain ARP1, stronger effect = lower value 1.01 | locus YHR142W, strain chs7, stronger effect = lower value 0.993 | locus YHR200W, strain rpn10, stronger effect = lower value 0.96 | locus YIL066C, strain RNR3, stronger effect = lower value 1.03 | locus YIL073C, strain SPO22, stronger effect = lower value 0.993 | locus YIL125W, strain kgd1, stronger effect = lower value 0.991 | locus YIR030C, strain dcg1, stronger effect = lower value 0.975 | locus YJL092W, strain hpr5, stronger effect = lower value 0.99 | locus YJL095W, strain BCK1 (second series), stronger effect = lower value 0.991 | locus YJL095W, strain BCK1, stronger effect = lower value 0.978 and 0.981 | locus YJL115W, strain asf1, stronger effect = lower value 0.984 | locus YJL129C, strain trk1, stronger effect = lower value 0.988 | locus YJL134W, strain LCB3, stronger effect = lower value 1.01 | locus YJL154C, strain vps35, stronger effect = lower value 0.992 | locus YJL164C, strain tpk1, stronger effect = lower value 1.01 | locus YJL166W, strain qcr8, stronger effect = lower value 0.989 | locus YJL168C, strain set2, stronger effect = lower value 0.963 | locus YJL187C, strain SWE1 (second series), stronger effect = lower value 1.03 | locus YJL187C, strain SWE1, stronger effect = lower value 1 | locus YJR043C, strain POL32, stronger effect = lower value 1 | locus YJR066W, strain TOR1, stronger effect = lower value 0.917
